PfM18AAP inh-1 = blocks P. falciparum M18 aspartyl aminopeptidase; AID 1822; 290,000 compounds, 1.2% hits; inhibition, % at 7.35 µM; recombinant PfM18AAP, H-Glu-NHMec fluorogenic cleavage;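 active means inhibition above the campaign mean inhibition over all tested compounds plus 3 SD, cut at about 28% in these data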;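 further: 0% = plate median of test compound wells and 100% = 2 mM ZnCl2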
PRMT1 FP inh = blocks human protein arginine methyltransferase 1 | Q99873 | recombinant PRMT1, activity-based probe fluorescence polarization | inhibition, % at 2.79 µM | 370,000 compounds, 1.3% hits | AID 652257;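 active means inhibition above about 21% made by adding two undisclosed values, limit read from the data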
Target sequence (Q99873 whole entry, looked up): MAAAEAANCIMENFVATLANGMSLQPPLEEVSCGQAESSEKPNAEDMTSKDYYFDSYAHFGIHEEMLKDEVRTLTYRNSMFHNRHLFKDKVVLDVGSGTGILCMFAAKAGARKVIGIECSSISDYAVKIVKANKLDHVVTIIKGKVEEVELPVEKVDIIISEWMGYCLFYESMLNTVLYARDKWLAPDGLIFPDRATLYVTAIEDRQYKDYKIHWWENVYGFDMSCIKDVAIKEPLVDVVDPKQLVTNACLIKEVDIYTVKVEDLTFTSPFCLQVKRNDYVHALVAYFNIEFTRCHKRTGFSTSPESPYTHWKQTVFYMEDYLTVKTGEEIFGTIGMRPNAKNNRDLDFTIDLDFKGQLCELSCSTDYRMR
PfG6PD inh = PfG6PD (Plasmodium falciparum) enzyme inhibition | PfGluPho enzyme, NADPH resazurin-diaphorase fluorescence | inhibition, % at 20 µM | 350,000 compounds, 0.78% hits | AID 504690;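 active means inhibition reaching at least a set limit at 20 µM in the primary screen, cut at about 59% in these data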;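 further: 0% = DMSO wells with substrate and 100% = DMSO wells lacking glucose-6-phosphate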
UHRF1 MBD2 ctr = blocks human UHRF1 binding to methylated DNA | Q96T88 | UHRF1 binding to methylated oligo, TR-FRET | inhibition, % at 4.4 µM | 370,000 compounds, 0.75% hits; in the data active means inhibition above about 21%;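 further: UHRF1 SRA domain binding a hemimethylated CpG hairpin DNA probe; 0% = median of test compound wells and 100% = reference inhibitor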
MBD2 DNA inh = inhibitors of human MBD2 binding to methylated oligonucleotide. AID 686964. Q9UBB5. TR-FRET. inhibition, % at 4.4 µM. 370,000 compounds, 0.31% hits; in the data active means inhibition above about 13%
PfM18AAP inh-2 = confirmation of Plasmodium falciparum M18 aspartyl aminopeptidase inhibitors; inhibition, % at 7.35 µM; recombinant PfM18AAP, H-Glu-NHMec fluorogenic cleavage; AID 2170; shares compounds with PfM18AAP inh-1; 2,400 compounds, 28% hits;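 active means mean inhibition over replicate wells above the hit cutoff set for the earlier primary screen, cut at about 29% in these data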;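 further: 0% = median of test compound wells and 100% = 2 mM ZnCl2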
CTSL1 confirm = counter-screen for PFM18AAP inhibitors: confirmation of human cathepsin L inhibitors | shares compounds with PfM18AAP inh-1 | purified cathepsin L1, Z-Leu-Arg-MCA fluorescence | inhibition, % at 5.96 µM | 2,400 tested, under 10 active;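 active means average inhibition across replicates above the hit cutoff set in the earlier primary screen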;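 further: 0% = median of test compound wells and 100% = Z-Phe-Ala-diazomethylketone 1 µM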
Target sequence (P07711 whole entry, looked up): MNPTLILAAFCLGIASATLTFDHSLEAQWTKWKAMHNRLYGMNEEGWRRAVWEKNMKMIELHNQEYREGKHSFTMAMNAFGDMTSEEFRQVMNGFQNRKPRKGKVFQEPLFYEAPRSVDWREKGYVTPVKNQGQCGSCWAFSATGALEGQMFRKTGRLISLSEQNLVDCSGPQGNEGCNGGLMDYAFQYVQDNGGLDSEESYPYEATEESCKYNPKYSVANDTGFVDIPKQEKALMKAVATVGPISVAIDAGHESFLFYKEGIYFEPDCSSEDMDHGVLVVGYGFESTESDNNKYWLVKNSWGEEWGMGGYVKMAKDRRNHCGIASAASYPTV
PfG6PD confirm = PfG6PD inhibition, single-dose confirmed; shares compounds with PfG6PD inh; recombinant PfGluPho, NADPH-diaphorase-resazurin fluorescence; inhibition, % at 20 µM; 2,400 compounds, 34% hits; AID 504753;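 active means inhibition of at least 50% at 20 µM in any single replicate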;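 further: 0% = DMSO with substrate and 100% = DMSO lacking glucose-6-phosphate substrate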
Diaphorase 10uM = diaphorase inhibition or oxidation at 10 uM NADPH; shares compounds with PfG6PD inh; diaphorase-coupled resazurin reduction, fluorescence, NADPH 10 uM; inhibition, % at 20 µM; 820 compounds, 39% hits; AID 504862;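 active means average inhibition reaching 50% or more with the compound at 20 µM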;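 further: resorufin red fluorescence formed as diaphorase reduces resazurin using NADPH; 0% = DMSO with enzyme and 100% = DMSO without enzyme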
Diaph ctr 30uM = diaphorase inhibition or oxidation at 30 uM NADPH. 820 compounds, 29% hits. inhibition, % at 20 µM. Diaphorase/resazurin coupled assay, resorufin fluorescence. shares compounds with PfG6PD inh;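 active means inhibition averaging 50% or more, tested at 20 µM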;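 further: 0% = DMSO with enzyme and 100% = DMSO wells lacking diaphorase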
An asterisk follows results filed as active; x = not tested or not shown. This is a sample that favours compounds with a hit; in the whole collection about 3.3% have one here.

SMILES	PfM18AAP inh-1	PRMT1 FP inh	PfG6PD inh	UHRF1 MBD2 ctr	MBD2 DNA inh	PfM18AAP inh-2	CTSL1 confirm	PfG6PD confirm	others
Oc1ccc(/C=N/N2CCCCC2)c(O)c1O	48*	23*	118*	12	-2	1	-8	92*	Diaphorase 10uM=98*;Diaph ctr 30uM=96*
CC1(C)Cc2c(c(N3CCOCC3)nc3sc(C(=O)N4CCCCC4)c(N)c23)CO1	33*	17	68*	-5	-1	-6	2	15
Cc1sc(NC(=O)Nc2ccccc2)c(C(N)=O)c1C	37*	5	74*	-4	6	5	0	27
Cc1cc(Oc2cccnc2)ccc1NC(=O)Cc1cn(C)c2ccccc12	x	2	x	0	5	x	x	x
Cc1ccc(S(=O)(=O)N2CCOCC2)cc1NC(=O)CN1CCN(c2ccc(O)cc2)CC1	34*	13	65*	0	2	8	0	23
COc1ccccc1C(=O)N/N=C/c1ccc2c(c1)OCO2	-5	0	20	-2	-2	x	x	x
COc1ccc(CNC(=O)c2ccc3c(c2)N(C)C(=O)CS3=O)cc1 (stereo not drawn)	47*	22*	41	0	-6	-15	5	x
C[C@@H]1COc2cc(Br)ccc2S(=O)(=O)N1Cc1cn(Cc2ccc(Br)cc2)nn1	x	0	x	-1	2	x	x	x
COc1ccc(/C=N/Nc2ccc([N+](=O)[O-])cc2)cc1O	48*	5	81*	2	1	10	7	13
CCn1c(Cc2cccs2)nnc1SCC(=O)Nc1ccc(OCc2ccccc2)cc1	x	1	x	2	-6	x	x	x
CC(NC(=O)c1sc2cc([N+](=O)[O-])ccc2c1Cl)C(C)(C)C (stereo not drawn)	38*	13	97*	-2	3	31*	2	70*	Diaphorase 10uM=0;Diaph ctr 30uM=-3
Cc1cc(C)c2c(=N)c3ccccc3n(CCCCCCCCn3c4ccccc4c(=N)c4c(C)cc(C)nc43)c2n1	x	-6	76*	41*	28*	x	x	51*	Diaphorase 10uM=3;Diaph ctr 30uM=0
CC1(c2ccc([N+](=O)[O-])cc2)Nc2ccccc2S1 (stereo not drawn)	35*	45*	72*	-3	4	-29	0	-2
CCCC(=O)N(c1ccc2oc(=O)sc2c1)S(=O)(=O)c1ccccc1	33*	50*	-1	1	6	-18	-1	x
C#CCN1CC(N(C)CCOC(=O)c2ccc([N+](=O)[O-])cc2)CS1(=O)=O (stereo not drawn)	x	-2	x	4	4	x	x	x
Cc1cccc(-c2ccc(NC(=O)C3CCN(CC4CC4)CC3)cc2)c1	3	0	15	-2	4	x	x	x
COc1ccc(-n2c(SCC#N)nc3c(sc(=S)n3-c3ccccc3)c2=O)c(OC)c1	35*	8	91*	2	-1	23	3	41
NNc1nc(-c2ccccc2Cl)c2cc(Br)ccc2n1	32*	-4	12	3	4	-15	8	x
COC(=O)[C@H](C(C)C)N(CCCc1cn(Cc2ccccc2)nn1)S(=O)(=O)c1ccccc1Br	x	2	x	-3	3	x	x	x
Cc1ccc(Cc2c(-c3ccccc3)nc3c(C)cc(Br)cn23)cc1	x	4	x	14	4	x	x	x
O=C(CCc1ccc(O)c(O)c1)N/N=C/c1cc2c(cc1[N+](=O)[O-])OCO2	76*	13	68*	28*	5	51*	-1	65*	Diaphorase 10uM=33;Diaph ctr 30uM=17
Cc1c([N+](=O)[O-])cc(C(=O)NCc2ccc(F)cc2)cc1[N+](=O)[O-]	5	-4	7	-1	0	x	x	x
O=[N+]([O-])c1ccc(N2CCN(c3ccc(O)cc3)CC2)cn1	41*	15	62*	-6	-2	2	-1	38
O=C(c1cccc(S(=O)(=O)N2CCc3ccccc3C2)c1)N1CCN(c2ccc(O)cc2)CC1	36*	5	66*	-2	2	-5	4	26
Cc1cc(O)c(-c2cc(O)c(C)cc2O)cc1O	71*	87*	112*	-4	-7	51*	-2	110*	Diaphorase 10uM=73*;Diaph ctr 30uM=22
SMILES	PfM18AAP inh-1	PRMT1 FP inh	PfG6PD inh	UHRF1 MBD2 ctr	MBD2 DNA inh	PfM18AAP inh-2	CTSL1 confirm	PfG6PD confirm	others
O=C(NCCc1ccccc1Cl)[C@@H]1CCCN1C(=O)[C@@H](NS(=O)(=O)c1ccc(F)cc1F)C1CCCCC1	x	0	x	1	7	x	x	x
Cc1ccsc1/C=N/NC(=O)c1nnn(-c2nonc2N)c1-c1ccc2c(c1)OCO2	5	6	66*	1	0	x	x	32
COc1ccc(Br)cc1CNc1ccc(O)cc1	42*	17	68*	2	-11	-24	-3	38
COc1cc(/C=N/Nc2nncn2N)ccc1OCc1c(C)no[n+]1[O-]	51*	3	82*	8	2	-6	5	63*	Diaphorase 10uM=34;Diaph ctr 30uM=24
CCN(CC)C(=O)c1c(C)[nH]c(=S)c(C#N)c1-c1ccco1	56*	15	61*	1	2	21	1	51*	Diaphorase 10uM=3;Diaph ctr 30uM=-4
Clc1ccccc1-c1nc2ccccc2[nH]1	5	-4	12	4	-6	x	x	x
O=C(/C=C/c1ccc([N+](=O)[O-])cc1)c1ccco1	28	-3	13	-1	-9	x	x	x
Cc1ccc(S(=O)(=O)c2nnn3c2nc(N2CCCCC2)c2ccccc23)cc1	-6	-1	72*	0	2	x	x	25
Cc1ccccc1OCC(=O)NCC(=O)OCC(=O)c1ccc([N+](=O)[O-])cc1	46*	24*	70*	-1	-5	-19	-10	52*	Diaphorase 10uM=-7;Diaph ctr 30uM=-22
COC(=O)[C@]12C[C@H](CC(=O)NCCCN3CCCC3=O)C(=O)N(Cc3cccc4ccccc34)C1=C[C@H](COCc1ccccc1)O[C@@H]2C	x	13	x	-1	-7	x	x	x
O=C(C1=C(O)C(=O)N(c2ncccn2)C1c1ccc(F)cc1)c1ccco1 (stereo not drawn)	-1	1	19	-2	6	x	x	x
CN1CCc2cccc3c2C1Cc1ccc(O)c(O)c1-3 (stereo not drawn)	75*	47*	64*	2	-4	74*	-9	46
O=C(c1cccc(Cl)c1)C1CCCN(C(=O)c2ccoc2)C1 (stereo not drawn)	-8	-3	-17	0	1	x	x	x
COc1ccccc1Cn1c(/C=C/c2ccccc2)nc2ccccc21	-5	0	67*	-4	1	x	x	3
Cc1ccc2sc(NNC(=O)C3COc4ccccc4O3)nc2c1C (stereo not drawn)	41*	6	-8	-1	-3	3	3	x

Compound activity as filed in PubChem BioAssay.
